# From article PMC7862700, “An all-to-all approach to the identification of sequence-specific readers for epigenetic DNA modifications on cytosine”
# Legend:
# Assay in all cases: DAPPL (digital affinity profiling via proximity ligation, sequencing); 10 mM Tris-HCl pH 7.5, 50 mM NaCl, 1 mM DTT, 4% glycerol, room temperature, 30 min; GST-TFs on glutathione beads, 16-mer random dsDNA library, 0.1% formaldehyde crosslink after washing; high values mean tight binding
# GABPA = target: T1, GABPA (Homo sapiens, UniProt Q06546 1-454); conditions: protein: recombinant; tags: N-terminal GST; dsDNA, one strand shown
# T1 sequence: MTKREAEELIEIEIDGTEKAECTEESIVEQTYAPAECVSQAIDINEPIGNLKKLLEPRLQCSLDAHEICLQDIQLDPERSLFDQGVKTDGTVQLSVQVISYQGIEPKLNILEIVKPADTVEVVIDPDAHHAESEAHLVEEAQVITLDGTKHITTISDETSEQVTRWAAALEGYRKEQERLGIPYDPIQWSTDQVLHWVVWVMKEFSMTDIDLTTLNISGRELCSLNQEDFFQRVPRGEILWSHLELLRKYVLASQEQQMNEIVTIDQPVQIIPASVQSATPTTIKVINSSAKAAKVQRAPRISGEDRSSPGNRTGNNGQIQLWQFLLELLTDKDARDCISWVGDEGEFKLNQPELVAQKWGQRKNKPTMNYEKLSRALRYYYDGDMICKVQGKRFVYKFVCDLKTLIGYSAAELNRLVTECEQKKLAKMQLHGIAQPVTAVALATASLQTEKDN
# Method in brief: (§1)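 Pools were built from human transcription factors expressed in yeast as GST fusions, captured on glutathione beads and DNA-barcoded, along with a tag-only sample. Incubation with 200 nmole of a 16-mer random double-stranded DNA library lasted 30 min at room temperature in Tris/NaCl/DTT/glycerol buffer, and was followed by washing, 0.1% formaldehyde crosslinking, proximity ligation, PCR amplification and Illumina NextSeq500 sequencing. Binding signal is the quotient of each hexamer's read frequency for a factor and its frequency for the tag-only sample.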
# ERG = target: T2, ERG (Homo sapiens, UniProt P11308 1-479); conditions: protein: recombinant; tags: N-terminal GST; dsDNA, one strand shown
# T2 sequence: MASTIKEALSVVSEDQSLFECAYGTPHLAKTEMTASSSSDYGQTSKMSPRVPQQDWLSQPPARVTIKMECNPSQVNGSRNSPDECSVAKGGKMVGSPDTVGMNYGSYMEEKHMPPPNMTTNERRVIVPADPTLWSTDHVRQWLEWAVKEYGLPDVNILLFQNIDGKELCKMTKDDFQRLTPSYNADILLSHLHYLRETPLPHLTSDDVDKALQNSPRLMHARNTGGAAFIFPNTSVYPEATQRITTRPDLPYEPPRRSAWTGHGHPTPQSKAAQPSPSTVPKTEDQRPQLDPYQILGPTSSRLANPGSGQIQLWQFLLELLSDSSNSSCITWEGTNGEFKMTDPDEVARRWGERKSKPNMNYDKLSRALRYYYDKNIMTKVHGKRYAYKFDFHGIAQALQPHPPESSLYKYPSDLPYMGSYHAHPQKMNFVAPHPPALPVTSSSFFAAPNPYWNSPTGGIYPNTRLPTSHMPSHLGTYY
# Method in brief: as §1
# SPI1 = SPI1 (Homo sapiens, UniProt P17947 1-270); conditions: protein: recombinant; tags: N-terminal GST; dsDNA, one strand shown
# Method in brief: as §1
# SPIB = SPIB (Homo sapiens, UniProt Q01892 1-262); conditions: protein: recombinant; tags: N-terminal GST; dsDNA, one strand shown
# Chain of SPIB (Q01892 whole entry): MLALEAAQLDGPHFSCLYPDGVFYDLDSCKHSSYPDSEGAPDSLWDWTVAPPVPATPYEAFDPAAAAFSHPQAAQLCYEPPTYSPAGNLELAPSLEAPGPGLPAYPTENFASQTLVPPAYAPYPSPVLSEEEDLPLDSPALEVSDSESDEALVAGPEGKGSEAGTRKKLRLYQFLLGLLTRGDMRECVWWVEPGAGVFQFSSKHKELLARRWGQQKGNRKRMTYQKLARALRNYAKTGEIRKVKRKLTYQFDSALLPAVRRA
# Method in brief: as §1
# ELK3 = target: T3, ELK3 (Homo sapiens, UniProt P41970 1-407); conditions: protein: recombinant; tags: N-terminal GST; dsDNA, one strand shown
# T3 sequence: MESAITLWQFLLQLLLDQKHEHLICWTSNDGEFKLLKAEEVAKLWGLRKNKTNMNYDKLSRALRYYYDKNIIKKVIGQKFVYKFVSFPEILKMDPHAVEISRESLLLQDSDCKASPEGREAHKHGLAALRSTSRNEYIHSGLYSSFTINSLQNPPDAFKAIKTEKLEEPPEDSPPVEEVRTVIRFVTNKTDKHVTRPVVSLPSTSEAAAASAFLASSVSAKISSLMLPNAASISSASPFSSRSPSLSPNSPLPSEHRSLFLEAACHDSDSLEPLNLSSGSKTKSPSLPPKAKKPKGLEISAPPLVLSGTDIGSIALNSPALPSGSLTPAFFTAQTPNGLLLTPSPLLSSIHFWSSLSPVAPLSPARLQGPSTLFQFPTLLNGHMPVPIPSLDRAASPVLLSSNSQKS
# Method in brief: as §1
# HSF1 = HSF1 (Homo sapiens, UniProt Q00613 1-529); conditions: protein: recombinant; tags: N-terminal GST; chain copies: 3; dsDNA, one strand shown
# Chain of HSF1 (Q00613 whole entry): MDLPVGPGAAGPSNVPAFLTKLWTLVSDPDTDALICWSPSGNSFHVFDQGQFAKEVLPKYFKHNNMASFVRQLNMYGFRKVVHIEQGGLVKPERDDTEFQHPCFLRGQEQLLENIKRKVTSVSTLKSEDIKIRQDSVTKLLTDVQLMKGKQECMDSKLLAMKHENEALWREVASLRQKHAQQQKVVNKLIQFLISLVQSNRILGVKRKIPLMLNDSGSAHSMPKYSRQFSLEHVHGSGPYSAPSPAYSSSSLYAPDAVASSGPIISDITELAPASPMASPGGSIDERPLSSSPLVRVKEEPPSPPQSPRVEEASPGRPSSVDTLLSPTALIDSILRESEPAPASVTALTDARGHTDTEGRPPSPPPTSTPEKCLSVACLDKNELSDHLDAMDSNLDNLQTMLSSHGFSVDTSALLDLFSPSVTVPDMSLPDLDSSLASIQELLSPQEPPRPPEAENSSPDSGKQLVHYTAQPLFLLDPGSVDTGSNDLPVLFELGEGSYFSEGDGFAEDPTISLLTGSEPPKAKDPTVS
# Method in brief: as §1
# ELK4 = target: T4, ELK4 (Homo sapiens, UniProt P28324-2 1-405); conditions: protein: recombinant; tags: N-terminal GST; dsDNA, one strand shown
# T4 sequence: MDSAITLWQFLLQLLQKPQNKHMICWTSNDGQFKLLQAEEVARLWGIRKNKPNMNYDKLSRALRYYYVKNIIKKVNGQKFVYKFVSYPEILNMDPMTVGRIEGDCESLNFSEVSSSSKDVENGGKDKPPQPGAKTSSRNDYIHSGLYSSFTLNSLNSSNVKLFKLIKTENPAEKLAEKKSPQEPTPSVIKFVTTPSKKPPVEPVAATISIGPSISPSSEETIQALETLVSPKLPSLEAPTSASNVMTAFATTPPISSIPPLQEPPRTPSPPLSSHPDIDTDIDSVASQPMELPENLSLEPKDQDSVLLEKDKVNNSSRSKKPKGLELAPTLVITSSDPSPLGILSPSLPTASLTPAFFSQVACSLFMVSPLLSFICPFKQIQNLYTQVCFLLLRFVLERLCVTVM
# Method in brief: as §1
# ETV2 = target: T5, ETV2 (Homo sapiens, UniProt O00321 1-342); conditions: protein: recombinant; tags: N-terminal GST; dsDNA, one strand shown
# T5 sequence: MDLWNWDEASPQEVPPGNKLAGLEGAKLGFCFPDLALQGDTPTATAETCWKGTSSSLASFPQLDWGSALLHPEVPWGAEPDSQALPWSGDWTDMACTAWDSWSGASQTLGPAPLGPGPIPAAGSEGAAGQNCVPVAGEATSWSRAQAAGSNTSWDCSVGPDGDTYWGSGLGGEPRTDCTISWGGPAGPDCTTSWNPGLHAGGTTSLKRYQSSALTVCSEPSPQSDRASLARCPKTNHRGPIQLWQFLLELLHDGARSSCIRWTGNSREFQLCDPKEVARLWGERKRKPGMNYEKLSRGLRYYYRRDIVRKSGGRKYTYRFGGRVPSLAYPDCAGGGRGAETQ
# Method in brief: as §1
# ELF3 = target: T6, ELF3 (Homo sapiens, UniProt P78545 1-371); conditions: protein: recombinant; tags: N-terminal GST; dsDNA, one strand shown
# T6 sequence: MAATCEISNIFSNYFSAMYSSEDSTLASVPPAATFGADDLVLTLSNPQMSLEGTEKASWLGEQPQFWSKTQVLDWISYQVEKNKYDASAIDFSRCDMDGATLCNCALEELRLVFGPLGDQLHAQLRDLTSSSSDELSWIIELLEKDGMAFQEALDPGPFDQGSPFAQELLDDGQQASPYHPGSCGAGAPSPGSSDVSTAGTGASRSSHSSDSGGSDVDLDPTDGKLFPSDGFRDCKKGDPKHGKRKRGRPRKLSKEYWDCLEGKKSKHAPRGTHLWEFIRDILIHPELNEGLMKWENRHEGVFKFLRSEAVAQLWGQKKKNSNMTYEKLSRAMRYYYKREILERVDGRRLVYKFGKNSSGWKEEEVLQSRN
# Method in brief: as §1
# CRX = CRX (Homo sapiens, UniProt O43186 1-299); conditions: protein: recombinant; tags: N-terminal GST; dsDNA, one strand shown
# Chain of CRX (O43186 whole entry): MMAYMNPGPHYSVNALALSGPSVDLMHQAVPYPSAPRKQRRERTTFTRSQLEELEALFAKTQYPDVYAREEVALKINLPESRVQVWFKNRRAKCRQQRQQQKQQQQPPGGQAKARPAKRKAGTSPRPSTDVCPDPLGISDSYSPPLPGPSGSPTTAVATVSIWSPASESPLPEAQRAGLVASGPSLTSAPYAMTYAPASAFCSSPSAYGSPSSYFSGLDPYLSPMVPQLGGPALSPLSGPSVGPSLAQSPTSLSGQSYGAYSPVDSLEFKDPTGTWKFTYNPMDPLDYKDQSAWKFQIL
# Method in brief: as §1
# ETV3L = target: T7, ETV3L (Homo sapiens, UniProt Q6ZN32 1-361); conditions: protein: recombinant; tags: N-terminal GST; dsDNA, one strand shown
# T7 sequence: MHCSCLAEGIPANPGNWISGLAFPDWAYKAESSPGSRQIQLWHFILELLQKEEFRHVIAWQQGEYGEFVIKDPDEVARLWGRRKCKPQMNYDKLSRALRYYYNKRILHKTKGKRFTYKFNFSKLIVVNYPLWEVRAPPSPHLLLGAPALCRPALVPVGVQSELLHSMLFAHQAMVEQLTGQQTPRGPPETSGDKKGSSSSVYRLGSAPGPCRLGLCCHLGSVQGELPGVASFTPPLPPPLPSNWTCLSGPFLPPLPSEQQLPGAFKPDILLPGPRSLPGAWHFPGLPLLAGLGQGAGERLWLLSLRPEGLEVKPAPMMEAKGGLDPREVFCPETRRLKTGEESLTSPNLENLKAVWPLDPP
# Method in brief: as §1
# ETS2 = target: T8, ETS2 (Homo sapiens, UniProt P15036 1-469); conditions: protein: recombinant; tags: N-terminal GST; dsDNA, one strand shown
# T8 sequence: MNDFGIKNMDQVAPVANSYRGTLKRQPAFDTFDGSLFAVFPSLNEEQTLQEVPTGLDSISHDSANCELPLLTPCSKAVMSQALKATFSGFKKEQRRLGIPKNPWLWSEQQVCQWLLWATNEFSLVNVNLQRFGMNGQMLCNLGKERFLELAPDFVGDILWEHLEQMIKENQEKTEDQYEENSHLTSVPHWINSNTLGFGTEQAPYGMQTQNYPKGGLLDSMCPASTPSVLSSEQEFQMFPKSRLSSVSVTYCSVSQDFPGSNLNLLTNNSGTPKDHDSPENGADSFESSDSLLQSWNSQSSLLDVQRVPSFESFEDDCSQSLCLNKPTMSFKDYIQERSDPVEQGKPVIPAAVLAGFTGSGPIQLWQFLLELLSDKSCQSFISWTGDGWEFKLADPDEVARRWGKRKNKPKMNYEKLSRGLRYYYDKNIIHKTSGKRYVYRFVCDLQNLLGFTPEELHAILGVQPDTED
# Method in brief: as §1
# ETV7 = target: T9, ETV7 (Homo sapiens, UniProt Q9Y603 1-341); conditions: protein: recombinant; tags: N-terminal GST; dsDNA, one strand shown
# T9 sequence: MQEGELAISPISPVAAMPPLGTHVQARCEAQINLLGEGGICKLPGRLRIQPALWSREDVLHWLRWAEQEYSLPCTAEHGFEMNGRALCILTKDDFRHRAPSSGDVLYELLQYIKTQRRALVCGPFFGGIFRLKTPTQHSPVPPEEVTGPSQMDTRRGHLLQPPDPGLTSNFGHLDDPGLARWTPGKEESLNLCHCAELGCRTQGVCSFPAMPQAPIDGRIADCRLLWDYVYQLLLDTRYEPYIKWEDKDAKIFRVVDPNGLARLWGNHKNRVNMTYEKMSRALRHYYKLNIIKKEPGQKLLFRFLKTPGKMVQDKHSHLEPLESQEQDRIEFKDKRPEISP
# Method in brief: as §1
# ELF5 = target: T10, ELF5 (Homo sapiens, UniProt Q9UKW6-2 1-255); conditions: protein: recombinant; tags: N-terminal GST; dsDNA, one strand shown
# T10 sequence: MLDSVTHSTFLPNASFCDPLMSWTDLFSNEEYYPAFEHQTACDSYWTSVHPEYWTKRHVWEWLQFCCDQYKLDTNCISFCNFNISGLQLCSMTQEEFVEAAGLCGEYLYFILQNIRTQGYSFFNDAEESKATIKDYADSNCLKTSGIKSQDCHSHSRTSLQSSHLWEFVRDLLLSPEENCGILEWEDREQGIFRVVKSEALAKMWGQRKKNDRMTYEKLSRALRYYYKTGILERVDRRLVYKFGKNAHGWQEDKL
# Method in brief: as §1
sequence,measurement,setting,value
GCGATA,binding signal,GABPA,"1 fold enrichment (6-mer frequency, TF over GST control)"
same,binding signal,ERG,"1 fold enrichment (6-mer frequency, TF over GST control)"
same,binding signal,SPI1,"1.03 fold enrichment (6-mer frequency, TF over GST control)"
same,binding signal,SPIB,"1.02 fold enrichment (6-mer frequency, TF over GST control)"
same,binding signal,ELK3,"1.1 fold enrichment (6-mer frequency, TF over GST control)"
same,binding signal,HSF1,"1.06 fold enrichment (6-mer frequency, TF over GST control)"
same,binding signal,ELK4,"1.07 fold enrichment (6-mer frequency, TF over GST control)"
same,binding signal,ETV2,"1.11 fold enrichment (6-mer frequency, TF over GST control)"
same,binding signal,ELF3,"1.02 fold enrichment (6-mer frequency, TF over GST control)"
same,binding signal,CRX,"1.11 fold enrichment (6-mer frequency, TF over GST control)"
same,binding signal,ETV3L,"1.03 fold enrichment (6-mer frequency, TF over GST control)"
same,binding signal,ETS2,"1.04 fold enrichment (6-mer frequency, TF over GST control)"
same,binding signal,ETV7,"1.06 fold enrichment (6-mer frequency, TF over GST control)"
same,binding signal,ELF5,"1.02 fold enrichment (6-mer frequency, TF over GST control)"
